Where “and” joins values, the source holds several entries; their conditions need not be identical. Identical values can stand only once. Inconclusive results are not listed. Calls of active or inactive are those of the source. Unless noted, calls come from the whole dose curve; as a rule, active = well fitted curve in the direction sought with a large enough effect; inconclusive = small, poorly fitted or top-dose-only effect, or another doubt; inactive = no such curve, though single readings can be large; an effect the other way counts as inactive or inconclusive.
What was measured:
[1] = qHTS assay for measurement of the activity of small molecule inhibitors on Zika virus induced Caspase-3 activity in human iPSC derived neural progenitor cells (hNPCs) (AID 1224857); conditions: hNPCs ZIKV-induced caspase-3/7, Caspase-Glo luminescence, 6 h; series mostly up to 45.7 µM; note: % of control where 0% means no effect; nearly all actives have a fitted effect of over 65% in size
Procedure, shortened: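 hNPCs seeded 350 cells/well, cultured 16–20 h; compounds added 1 h before ZIKV (2 FFU/cell), 37 C 6 h. Caspase-Glo 3/7 luminescence after 30 min RT; % inhibition from induction scaled to uninfected (0%) and infected (100%) wells.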

[2] = qHTS assay for measurement of the activity of small molecule inhibitors on Zika virus induced Caspase-3 activity in human astrocytoma cells (AID 1224859); conditions: SNB-19 ZIKV-induced caspase-3/7, luminescence, 6 h; series mostly up to 45.7 µM;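 note: plate controls were ZIKV-infected untreated cells for no effect and uninfected cells for full effect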
Procedure, shortened: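 Luminescence read-out (Caspase-Glo 3/7, 30 min RT) of caspase activity in SNB-19 cells infected 6 h with ZIKV, 2 FFU/cell, after 1 h compound pretreatment; % inhibition from induction normalised to uninfected (0%) and infected (100%) wells.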

[3] = qHTS for compounds that reverse cellular toxicity of Amyloid beta (A-beta) peptide in yeast: LOPAC Validation Assay (AID 720559); conditions: yeast expressing A-beta; series mostly up to 46.1 µM;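 note: plate controls were DMSO for no effect and equimolar ferric chloride plus clioquinol rescue for full effect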
Procedure, shortened: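 Medium dispensed, compounds pinned, A-beta yeast suspension added; plates held at 30 C for 48 hr; absorbance measured at 600 nm to gauge growth; values scaled between DMSO and FeCl3/clioquinol (equimolar) controls.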

[4] = qHTS for Activators of Parkin Expression: LOPAC Validation Assay (NLuc Reporter) (AID 720572); conditions: Parkin promoter NanoLuc reporter cells, luminescence, percent of positive control, DMSO as zero; series mostly up to 46.1 µM
Procedure, shortened: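 NLuc signal, read 10 min after reagent and following a prior FLuc read, is normalized to DMSO (0) and positive controls (100%). Cells: neuronal Parkin-promoter coincidence reporter line; compounds tested 7-point, 24 h, 37 C, 5% CO2.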

[5] = target: T1, Hexokinase-4 (Homo sapiens) + Glucokinase regulatory protein (Homo sapiens) (UniProt P35557+Q14397); assay: qHTS assay for inhibitors of recombinant human GCK-GKRP interaction: Diaphorase-coupled assay (AID 743205); conditions: G6PDH/diaphorase resorufin fluorescence; series mostly up to 57.5 µM
Procedure, shortened: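 25 mM Hepes pH 7.6, 5 mM glucose, 0.4 mM ATP, 4 U/ml G6PDH; 10 nM each GST-GCK/FLAG-GKRP. Kinetic fluorescence read, 1/min × 30 min. Normalized: DMSO ± enzyme = max/min.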

[6] = target: T1, Hexokinase-4 (Homo sapiens) + Glucokinase regulatory protein (Homo sapiens); assay: qHTS assay for inhibitors of recombinant human GCK-GKRP interaction: HTRF assay (AID 743207); conditions: recombinant GCK-GKRP HTRF binding, 60 min, with sorbitol-6-phosphate; series mostly up to 57.5 µM;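 note: 0% = DMSO with GCK present and -100% = DMSO wells lacking GCK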
Procedure, shortened: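 5 nM GST-GCK + 5 nM FLAG-GKRP + 2 uM S6P, pH 7.1 buffer (25 mM Hepes, 2 mM MgCl2, 25 mM KCl, 1 mM DTT, Tween/BSA); pin-transferred cpd; anti-FLAG XL665/anti-GST K; 60 min RT; HTRF.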

[7] = qHTS Assay for Identifying Gametocytocidal Compounds (AID 743244);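 note: % is set by controls: 0 for no effect and ±100 for the full control effect; actives lower the fluorescent signal which means gametocytes are killed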; conditions: P. falciparum 3D7 stage III-V gametocytes, alamarBlue, 72 h; max response: stronger effect = lower value
Procedure, shortened: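 P. falciparum 3D7 stage III–V gametocytes (20,000 cells/well) were exposed to compounds for 72 h at 37 °C, 5% CO2. AlamarBlue was then added for 24 h; decreased resorufin fluorescence (Ex 525/Em 598 nm) indicated loss of viability.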

[8] = target: Tyrosine-protein kinase Yes (Homo sapiens) (UniProt P07947); assay: qHTS for small molecule inhibitors of Yes1 kinase: Primary Screen (AID 686947); conditions: Yes1 kinase biochemical qHTS inhibition; series mostly up to 76.9 µM;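 note: plate controls were DMSO with enzyme for no effect and no-enzyme DMSO wells for full effect; nearly all actives have a fitted effect of over 60% in size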
Procedure, shortened: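 In this qHTS format, inhibition is expressed relative to DMSO controls with enzyme (maximum) and without enzyme (minimum). The 60 min room-temperature reaction uses 0.1 mM ATP, with ADP detected by luminescence.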

[9] = qHTS for small molecule inhibitors of Yes1 kinase: Counter Assay (AID 686950); conditions: series mostly up to 76.9 µM;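 note: no kinase present so only ADP-Glo detection of a fixed ADP amount is tested; luminescence from ADP-Glo reporting ADP in a fixed ATP and ADP mixture; 0% = DMSO wells with ATP plus ADP and -100% = ATP-only wells without ADP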
Procedure, shortened: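 No kinase present; 0.08 mM ATP + 0.02 mM ADP in 50 mM Tris pH 7.5, 10 mM MgCl2, 150 mM NaCl, 1 mM DTT; 20 min compound preincubation, 60 min RT, ADP-Glo luminescence, normalized to ATP/ADP (max) and ATP-only (min).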

[10] = qHTS profiling for inhibitors of Plasmodium falciparum (3D7) proliferation (AID 743322; call rule not given here;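 note: infected erythrocytes exposed to compound for 72 h before lysis; 100% = DMSO vehicle wells and 0% = 0.29 µM artemisinin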); conditions: P. falciparum 3D7 proliferation; at 28.7 µM (top of the series) unless noted
Procedure, shortened: (§1)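 Parasite DNA was quantified by SYBR Green I fluorescence (ex 485, em 535 nm) after overnight lysis in saponin/Triton buffer at room temperature. Cultures at 0.3% parasitemia and 2.5% hematocrit were first exposed to compound for 72 h at 37 C; signals were normalised to artemisinin (0.29 uM) and vehicle wells.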

[11] = qHTS profiling for inhibitors of Plasmodium falciparum (DD2) proliferation (AID 743323; call rule not given here); conditions: lower = more inhibition; at 28.7 µM (top of the series) unless noted
Procedure, shortened: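 1536-well qHTS; infected RBCs 0.3% parasitemia/2.5% Hct final; cpd 72 h 37 C 5% CO2; lysis buffer + SYBR Green I, o/n RT dark; FI 485/535; norm. to 0.29 uM artemisinin and DMSO, plate-stack corrected.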

[12] = qHTS profiling for inhibitors of Plasmodium falciparum (HB3) proliferation (AID 743324); conditions: Plasmodium falciparum HB3 blood-stage proliferation; at 28.7 µM (top of the series) unless noted;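 note: 100% = DMSO vehicle wells and 0% = artemisinin-treated control wells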
Procedure, shortened: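 SYBR Green fluorescence (485 ex/535 em) of lysed cultures, incubated overnight at room temperature in the dark, quantifies parasite DNA. Infected erythrocytes at 0.3% parasitemia and 2.5% hematocrit were exposed 72 h; values normalized to DMSO and 0.29 uM artemisinin controls.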

[13] = qHTS profiling of the MIPE4 collection as inhibitors of Plasmodium falciparum (3D7) proliferation (AID 743344; call rule not given here;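 note: scaled between DMSO vehicle wells and 0.29 µM artemisinin as full inhibition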); conditions: P. falciparum 3D7 in erythrocytes, SYBR Green DNA fluorescence, 72 h; at 28.5 µM (top of the series) unless noted
Procedure, shortened: as §1

[14] = qHTS profiling of the MIPE4 collection as inhibitors of Plasmodium falciparum (DD2) proliferation (AID 743345; call rule not given here); conditions: P. falciparum Dd2 in erythrocytes, SYBR Green DNA, 72 h; at 28.5 µM (top of the series) unless noted
Procedure, shortened: as §1

[15] = qHTS profiling of the MIPE4 collection as inhibitors of Plasmodium falciparum (DD2) proliferation (Rep 2) (AID 743346; call rule not given here); conditions: P. falciparum Dd2 in erythrocytes, SYBR Green DNA, 72 h; at 28.5 µM (top of the series) unless noted
Procedure, shortened: as §1

[16] = qHTS profiling of the MIPE4 collection as inhibitors of Plasmodium falciparum (HB3) proliferation (AID 743347; call rule not given here;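 note: plate controls were DMSO vehicle wells for no effect and artemisinin wells for full effect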); conditions: P. falciparum HB3 in erythrocytes, SYBR Green DNA, 72 h; at 28.5 µM (top of the series) unless noted
Procedure, shortened: as §1

T1 sequence (P35557 whole entry, looked up): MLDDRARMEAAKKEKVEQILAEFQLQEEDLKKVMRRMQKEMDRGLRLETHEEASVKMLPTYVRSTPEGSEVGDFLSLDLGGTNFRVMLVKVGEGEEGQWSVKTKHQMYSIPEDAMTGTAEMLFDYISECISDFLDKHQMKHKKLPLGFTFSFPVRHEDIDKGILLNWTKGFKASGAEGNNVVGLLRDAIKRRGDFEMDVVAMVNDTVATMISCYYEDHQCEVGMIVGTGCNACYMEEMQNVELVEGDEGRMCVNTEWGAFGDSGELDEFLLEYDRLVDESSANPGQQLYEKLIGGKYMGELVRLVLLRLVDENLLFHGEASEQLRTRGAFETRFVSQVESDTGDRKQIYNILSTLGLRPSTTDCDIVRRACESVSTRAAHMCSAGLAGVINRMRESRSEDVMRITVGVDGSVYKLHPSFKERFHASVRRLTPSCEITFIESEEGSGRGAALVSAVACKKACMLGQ
T1 sequence (Q14397 whole entry, looked up): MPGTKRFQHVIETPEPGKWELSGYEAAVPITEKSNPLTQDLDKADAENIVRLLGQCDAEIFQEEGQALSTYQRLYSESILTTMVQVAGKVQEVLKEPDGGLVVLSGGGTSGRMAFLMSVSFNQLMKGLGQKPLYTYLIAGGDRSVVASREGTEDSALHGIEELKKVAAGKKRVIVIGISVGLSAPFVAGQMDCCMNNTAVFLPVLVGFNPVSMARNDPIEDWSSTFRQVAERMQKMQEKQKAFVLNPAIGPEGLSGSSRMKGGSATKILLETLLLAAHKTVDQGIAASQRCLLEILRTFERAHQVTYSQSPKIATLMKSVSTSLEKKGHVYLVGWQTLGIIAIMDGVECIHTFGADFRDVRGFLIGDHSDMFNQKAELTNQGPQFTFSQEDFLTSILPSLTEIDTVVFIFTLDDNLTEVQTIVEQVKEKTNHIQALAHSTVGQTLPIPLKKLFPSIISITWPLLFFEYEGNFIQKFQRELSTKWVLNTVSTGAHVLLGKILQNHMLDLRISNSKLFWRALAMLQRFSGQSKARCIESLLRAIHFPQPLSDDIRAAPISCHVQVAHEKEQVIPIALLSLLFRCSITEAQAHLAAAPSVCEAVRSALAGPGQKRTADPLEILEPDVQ
Sequence of Tyrosine-protein kinase Yes (Homo sapiens) (P07947 whole entry, looked up): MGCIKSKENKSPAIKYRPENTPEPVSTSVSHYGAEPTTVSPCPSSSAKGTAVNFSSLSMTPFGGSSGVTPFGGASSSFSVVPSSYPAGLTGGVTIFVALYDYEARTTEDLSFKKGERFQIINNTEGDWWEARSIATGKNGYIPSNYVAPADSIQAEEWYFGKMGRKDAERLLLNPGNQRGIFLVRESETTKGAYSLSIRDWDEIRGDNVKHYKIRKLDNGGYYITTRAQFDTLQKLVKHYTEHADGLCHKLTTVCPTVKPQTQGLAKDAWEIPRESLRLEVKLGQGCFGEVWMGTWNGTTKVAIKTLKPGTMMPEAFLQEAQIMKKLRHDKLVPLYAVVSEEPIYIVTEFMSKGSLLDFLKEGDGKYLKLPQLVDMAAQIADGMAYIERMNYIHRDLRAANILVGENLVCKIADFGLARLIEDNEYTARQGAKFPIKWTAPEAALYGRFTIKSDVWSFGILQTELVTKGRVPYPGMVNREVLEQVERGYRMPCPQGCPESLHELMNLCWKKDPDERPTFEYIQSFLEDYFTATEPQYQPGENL

C=C1C[C@H]2[C@@H]3C=C(C)C4=CC(=O)CC[C@]4(C)[C@H]3CC[C@]2(C)[C@@]1(OC(C)=O)C(C)=O
inactive: outcome [1] | outcome [2]

Cc1cc2c(cc1CC(=O)c1sccc1S(=O)(=O)Nc1onc(C)c1Cl)OCO2
inactive: outcome [1] | outcome [2]

CNCCC(Oc1ccccc1C)c1ccccc1 (stereo not given)
inactive: outcome [3] | outcome [4] | outcome [5] | outcome [6] | outcome [1] | outcome [2]

Nc1cc(Cl)c(NC2=NCCN2)c(Cl)c1
inactive: outcome [3] | outcome [4] | outcome [5] | outcome [6] | max response [7] -0.108% and 36.5% | outcome [1] | outcome [2]

Cc1cc(N)c2cc(NC(=O)Nc3ccc4nc(C)cc(N)c4c3)ccc2n1
inactive: outcome [1] | outcome [2]

COc1cc2c(cc1O)CC[C@@H]1[C@@H]2CC[C@]2(C)[C@@H](O)CC[C@@H]12
96.4%: parasite growth remaining, % of DMSO control (lower = more inhibition) [14]
93.9% and 38.4%: remaining proliferation (% of control), lower = more inhibition [12]
inactive: outcome [8] | outcome [9] | outcome [3] | outcome [4] | outcome [5] | outcome [6] | max response [7] -20.1% and 26.1% | outcome [1] | outcome [2]
83.5%: parasite growth, % of DMSO control [13] | growth, % of control [16]
90.1% and 79.2%: remaining parasite growth % (stronger effect = lower value) [10]
93.6% and 83.5%: activity, percent of control [11]
130%: parasite growth, % of control (lower = inhibition) [15]

CC(C)(C)CC(C)(C)c1ccc(O)c(Cc2ccc(Cl)cc2Cl)c1
inactive: outcome [1] | outcome [2]

CN(C)CC/C=C1\c2ccccc2Sc2ccc(Cl)cc21
inactive: outcome [1] | outcome [2]

CC(C)C[C@H]1C(=O)N2CCC[C@H]2[C@]2(O)O[C@](NC(=O)[C@@H]3C=C4c5cccc6[nH]c(Br)c(c56)C[C@H]4N(C)C3)(C(C)C)C(=O)N12
inactive: outcome [3] | outcome [4] | outcome [5] | outcome [6] | outcome [1] | outcome [2]

Source: PubChem BioAssay (NCATS)
